Compounds with a hit are over-represented: about 28% of the library has one in this group of screens.
CD11b adhes enh: increases human CD11b/CD18 adhesion to fibrinogen; K562 CD11b/CD18 adhesion to fibrinogen, ATPlite luminescence; activation, % at 10 µM; P05107+P11215; hit rate 0.07% among 93,000; AID 1499;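 active means 10 µM primary screen giving 50% or more activity, confirmed by 40% or more on retest at that dose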
CYP2C9 inhib: blocks human cytochrome P450 2C9 | CYP2C9 Supersomes, luciferin-H conversion, luminescence | inhibition, % at 5 µM | hit rate 20% among 96,000;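 active means blocking of liver enzyme CYP2C9 beyond about 50% at 5 µM, limit read from the data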
CYP2C19 activ: cytochrome P450 2C19 (human) activation; P33261; activation factor at 5 µM; 96,000 tested, under 10 active; AID 1025; recombinant CYP2C19, luciferin-H EGE luminescence; hits give high values; 0 = fully inhibited enzyme, 1 = untreated enzyme;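 active means activation factor of at least 2 at 5 µM in the primary screen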;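 further: 0 = wells with 2.5 mM tranylcypromine and 1 = vehicle-only wells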
Target sequence (P33261 whole entry, looked up): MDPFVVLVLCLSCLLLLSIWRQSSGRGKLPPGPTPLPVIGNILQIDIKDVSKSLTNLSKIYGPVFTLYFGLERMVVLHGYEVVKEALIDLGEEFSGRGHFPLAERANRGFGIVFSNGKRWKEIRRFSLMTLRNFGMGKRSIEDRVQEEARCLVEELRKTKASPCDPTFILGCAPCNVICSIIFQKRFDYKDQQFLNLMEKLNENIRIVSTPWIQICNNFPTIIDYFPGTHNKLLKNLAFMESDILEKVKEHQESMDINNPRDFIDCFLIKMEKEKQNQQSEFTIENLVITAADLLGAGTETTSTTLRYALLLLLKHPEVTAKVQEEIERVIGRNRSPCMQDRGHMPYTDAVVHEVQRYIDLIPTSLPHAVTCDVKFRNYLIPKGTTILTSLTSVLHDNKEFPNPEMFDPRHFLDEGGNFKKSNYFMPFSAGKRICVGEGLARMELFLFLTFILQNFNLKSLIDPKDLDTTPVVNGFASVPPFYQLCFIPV
CYP2C9 act: increases human cytochrome P450 2C9 activity. recombinant CYP2C9, luciferin-H conversion, luminescence; hits give high values; factor 1 = untreated enzyme, 0 = blocked. activation factor at 5 µM. hit rate 1.4% among 96,000;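 active means activation factor of 2 or more for CYP2C9 at a 5 µM dose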;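 further: 0 = sulfaphenazole-blocked wells and 1 = vehicle-only wells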
CYP2C19 inhib: human CYP2C19 inhibition; P33261; inhibition, % at 5 µM; CYP2C19 Supersomes, luciferin-H EGE luminescence, 30 min; hit rate 21% among 96,000;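 active means CYP2C19 inhibition above a set limit at 5 µM in the primary screen, cut at about 50% in these data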;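 further: plate controls were negative control wells for no effect and 2.5 mM tranylcypromine positive control for full effect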
Mac1 fbg inh: CD11b/CD18-fibrinogen binding inhibition; P05107+P11215; K562 CD11b/CD18 adhesion to fibrinogen, ATPlite luminescence; Mn2+ added to activate the integrin; inhibition, % at 10 µM; hit rate 0.54% among 93,000; AID 1497;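 active means primary inhibition of 50% or more at 10 µM, then 40% or more on retest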
The depositor's hits bear a star; nt = not tested or not shown.

SMILES	CD11b adhes enh	CYP2C9 inhib	CYP2C19 activ	CYP2C9 act	CYP2C19 inhib	Mac1 fbg inh
COc1ccc(N(CC(=O)N2c3ccccc3CC2C)S(=O)(=O)c2c(C)noc2C)cc1 (stereo not drawn)	3	92*	0.1	0.1	88*	-11
CCOC(=O)c1[nH]c2cc(OC)c(OC)cc2c1NC(=O)c1nonc1C	-3	48	1	0.5	1	-16
CCN(CC(=O)NCCc1ccc(S(N)(=O)=O)cc1)Cc1nc2ccccc2c(=O)[nH]1	0	66*	0.9	0.3	13	3
C=CCn1c(O)c(N=NC(=O)c2ccc3c(c2)OCO3)c2ccccc21	nt	-4	1	1	2	nt
COc1cccc(-c2nc(-c3ccccn3)no2)c1OC	-1	38	0.1	0.6	90*	-37
CCOC(=O)N1CCN(C(=O)C2CCCN(S(=O)(=O)c3ccccc3)C2)CC1 (stereo not drawn)	-1	24	0.9	0.8	10	6
CCn1c(SCc2cccnc2)nc2c1c(=O)n(C)c(=O)n2C	2	12	0.8	0.9	16	10
CCN(Cc1ccccc1)S(=O)(=O)c1cc(C(=O)NCC2CCCCC2)ccc1OC	-1	nt	nt	nt	nt	36
O=C(NC1CCCc2ccccc21)C1CCCN(S(=O)(=O)c2cnc[nH]2)C1 (stereo not drawn)	0	60*	0.1	0.4	92*	5
NC(=O)C1CCN(C(=O)C2c3ccccc3C(=O)N3CCc4ccccc4C23)CC1 (stereo not drawn)	-3	18	1	0.8	-4	-4
COc1cc(CC(=O)O)c(C(C)=O)cc1OC	nt	-3	1.1	1	-9	nt
CC1CCN(c2oc(-c3ccccc3Cl)nc2C#N)CC1	-3	87*	0.1	0.1	86*	53
CCC(NC(=O)OC(C)(C)C)C(=O)Oc1ccc2c3c(c(=O)oc2c1)CCC3 (stereo not drawn)	2	-78	0.9	1.8	8	6
O=C(NCCc1ccc(S(=O)(=O)N2CCCC2)cc1)c1cccs1	0	62*	0.6	0.4	40	-8
COc1cccc2cc(-c3csc(CCn4nc(C)cc4C)n3)c(=O)oc12	8	66*	0.2	0.3	82*	-4
CCCCn1c(SCC(=O)N2CCCc3ccccc32)nc2c1c(=O)n(C)c(=O)n2C	5	63*	0.8	0.4	18	9
Cc1cc(C)c2c(CC(=O)Nc3nccs3)coc2c1	2	20	0.9	0.8	12	-2
Cc1ccc(F)cc1NC(=O)C1CCCN(c2ncccn2)C1 (stereo not drawn)	-3	94*	0.1	0.1	94*	-56
COc1ccc(CNC(=O)c2ccccc2SC)cc1	1	20	0.1	0.8	90*	-2
Cc1cc(N/C=C/C(=O)c2cccc3ccccc23)no1	2	-33	0.4	1.3	57*	6
CC(C)c1ccc(NC(=O)Nc2cc3sccc3n2C)cc1	61	8	0.9	0.9	8	-11
Cc1cc(S(=O)(=O)N2CCCCCC2)c(Cl)cc1Cl	0	-89	0.3	1.9	73*	2
O=C(COc1ccccc1F)Nc1nnc(-c2ccncc2)s1	-1	95*	0.1	0	93*	1
CC1CC(C)CN(C(=O)C2CCCN(S(=O)(=O)c3cccc4nonc34)C2)C1 (stereo not drawn)	2	76*	0.5	0.2	46	11
Nc1c(C(=O)NCCc2ccc(Cl)cc2)sc2ccc(S(=O)(=O)N3CCCCC3)cc12	6	nt	nt	nt	nt	-6
SMILES	CD11b adhes enh	CYP2C9 inhib	CYP2C19 activ	CYP2C9 act	CYP2C19 inhib	Mac1 fbg inh
Cc1cc(NC(=O)CSc2nc(C(C)C)nc3sc(C)c(C)c23)no1	-5	54*	0.8	0.5	18	-5
CCCCc1c(C)nc2ccccc2c1SCCC#N	9	nt	nt	nt	nt	-1
Cc1ccccc1NC(=O)Cc1nc(-c2ccc3ccccc3c2)cs1	-2	nt	nt	nt	nt	2
CC(C)[C@H](NC(=O)NCCc1ccc(Cl)cc1)C(=O)O	3	12	1	0.9	-4	2
O=C(Cc1ccccc1)Nc1ccccc1C(=O)O	12	35	1	0.7	-1	6
O=C(COC(=O)c1ccc(S(=O)(=O)NCc2ccco2)cc1)NC1CCCCCC1	-2	47	0.9	0.5	13	4
CCOC(=O)c1cnn(-c2ccccc2)c1-n1cccc1C(=O)C(=O)Nc1ccc(F)cc1	2	75*	0.6	0.3	39	8
Fc1ccccc1Cn1nnc2c(NCc3ccccn3)ncnc21	-2	-179	0.7	2.8*	31	15
Cc1nn(Cc2ccc(F)cc2)c(C)c1NC(=O)c1noc2c1CCCCC2	6	77*	0.4	0.2	56*	-22
O=C(CSC1=NCCS1)Nc1ccnc2ccccc12	-10	38	0.7	0.6	32	100*
COc1ccc(C2=NN(C(=O)c3cccc([N+](=O)[O-])c3)C(c3cccc([N+](=O)[O-])c3)C2)cc1 (stereo not drawn)	-2	44	0.9	0.6	8	-20
c1ccc(-c2nnc3sc(-c4csc5c4CCCC5)nn23)cc1	-4	-4	0.9	1	9	18
Cc1nnc(NC(=O)c2ccncc2)s1	-3	14	1.1	0.9	-5	-6
O=C(c1cccc(F)c1)N1CCN(C(=O)c2nn3cccnc3c2Cl)CC1	-1	14	0.4	0.9	58*	-6
COc1ccc(C2(CNC(=O)/C=C/c3ccco3)CCCC2)cc1OC	nt	53*	0.8	0.5	24	nt
Nn1c(-c2ccccn2)nnc1-c1ccccn1	1	-6	0.8	1.1	17	-8
Cc1nc(SCC#N)c2c(C)c(C)sc2n1	1	-18	1.1	1.2	-12	5
O=S(=O)(c1ccc(F)c(Cl)c1)N1CCCC1	-5	-5	0.5	1	54*	-20
COc1ccc(CC(=O)OCC(=O)NC(=O)NC2CCCCC2)cc1	6	56*	0.9	0.4	12	4
COc1ccccc1N1CCN(c2nc3ccccc3nc2C(C#N)C(=O)OC(C)C)CC1 (stereo not drawn)	-1	66*	0.7	0.3	34	-7
CC1=N/C(=C\c2ccc([N+](=O)[O-])cc2)C(=O)N1c1ccc(Br)c(C)c1	nt	30	0.8	0.7	18	nt
CSCC[C@H](NC(=O)NCc1ccc(F)cc1)C(=O)O	1	4	1	1	0	-2
O=C(Nc1nnc(C2CC2)s1)c1ccncc1	nt	56*	0.8	0.4	16	nt
COc1ccc(OC)c(NC(=O)C2C3C=CC(C3)C2C(=O)NCc2ccccn2)c1 (stereo not drawn)	-2	14	0.7	0.9	29	-2
COc1cccc(NC(=O)N2CCCC2C(=O)NC2CC2)c1 (stereo not drawn)	1	-29	1.1	1.3	-12	5
